GLP1R cytotox – cytotoxicity counter-screen for GLP-1 receptor inverse agonists. HEK293 cAMP-luciferase reporter cells, luminescence, 24 h. Potency, µM (highest dose often 38.3 µM), most hits filed as inhibitors. 410,000 tested, 0.13% active;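 also: loss of luciferase light is scored as toxicity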
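A 23 nL compound transfer followed 12 hours of cell culture at 37 deg C; exposure then lasted 24 hr. Luciferase assay detection reagent was dispensed and plates read for luminescence after a 12 min room-temperature wait.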
TSHR antagonist – human thyrotropin receptor antagonism; P16473; TSHR-expressing cells, TSH-stimulated cAMP HTRF, 2 h; hits give low values; activity change, negative = inhibition, % at 11.5 µM; 330,000 tested, 0.2% active; AID 504810;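 active = activity change below a set negative limit, meaning inhibition stronger than a set level, cut at about -70% in these data; inconclusive = activity change between two set negative limits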
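Freshly harvested TSHR cells receive pin-tooled compound, then EC80 TSH at 4nM final. After 2 hours at 37 deg C, antibody in lysis buffer and cAMP-d2 are added; 30 minutes at ambient temperature precede the HTRF read.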
RXFP1 agonist – activates the human relaxin receptor RXFP1; Q9HBX9; HEK293T-RXFP1 cAMP TR-FRET, 30 min; response scale: percent of porcine relaxin response, buffer zero; Potency, µM (highest dose often 57.5 µM), most hits filed as activators; 370,000 tested, 0.3% active; AID 2676; also: nearly all actives have a fitted effect of over 60% in size
Target sequence (Q9HBX9 whole entry, looked up): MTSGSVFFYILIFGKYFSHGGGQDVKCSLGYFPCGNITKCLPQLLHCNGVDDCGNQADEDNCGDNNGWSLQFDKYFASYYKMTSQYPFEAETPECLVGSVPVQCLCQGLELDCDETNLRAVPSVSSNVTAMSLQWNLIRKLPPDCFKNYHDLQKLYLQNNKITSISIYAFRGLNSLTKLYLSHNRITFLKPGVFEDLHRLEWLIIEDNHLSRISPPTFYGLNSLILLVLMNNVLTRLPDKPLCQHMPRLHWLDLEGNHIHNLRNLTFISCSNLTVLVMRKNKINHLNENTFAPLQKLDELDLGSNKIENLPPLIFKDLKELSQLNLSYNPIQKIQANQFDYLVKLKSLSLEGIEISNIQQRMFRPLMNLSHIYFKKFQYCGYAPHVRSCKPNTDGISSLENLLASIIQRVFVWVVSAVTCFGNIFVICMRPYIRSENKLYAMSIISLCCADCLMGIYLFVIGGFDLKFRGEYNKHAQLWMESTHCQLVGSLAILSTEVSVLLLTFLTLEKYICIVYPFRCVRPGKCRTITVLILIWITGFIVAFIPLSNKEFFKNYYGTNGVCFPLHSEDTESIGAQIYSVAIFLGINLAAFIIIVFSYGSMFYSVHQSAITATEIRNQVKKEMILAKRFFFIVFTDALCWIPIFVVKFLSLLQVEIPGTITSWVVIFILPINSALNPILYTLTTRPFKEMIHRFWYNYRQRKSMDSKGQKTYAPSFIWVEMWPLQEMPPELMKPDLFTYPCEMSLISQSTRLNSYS
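Agonist response is measured as cAMP accumulation in an RXFP1-transfected HEK293T line under PDE4 inhibition. Values are scaled between buffer-only and 29 nM porcine relaxin, and EC50s come from standard Hill equation fits.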
RXFP1 antag – RXFP1 (human) relaxin receptor antagonism; activity change, negative = inhibition, % at 57.5 µM; AID 1259400; 350,000 tested, 0.59% active; HEK293-RXFP1, relaxin-stimulated cAMP HTRF, 30 min; hits give low values; Q9HBX9;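 active = activity change of -60% or lower, but not beyond a set lower limit; inconclusive = change between -60% and -40%, or beyond the set limit; inactive = change above -40%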
PTHR1 agonist – agonists of human PTHR1 parathyroid hormone receptor. Q03431. HEK293 GP2 PTHR1 cells, GloSensor cAMP luminescence, 1 h. Potency, µM (top dose mostly 115 µM), most hits filed as activators. 410,000 tested, 0.075% active. AID 743266; also: nearly all actives have a fitted effect of over 55% in size
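HEK-293-derived GP2 cells expressing PTHR1 and a GloSensor cAMP reporter, 3,000/well, plated overnight, given luciferin plus IBMX (each 0.5 mM as added) for 1 h at 37 °C, then compound for 1 h at 37 °C. Luminescence was read after 15 min at room temperature.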
NPSR antagonist – blocks cAMP signaling of the human neuropeptide S receptor; Q6W5P4; CHO-NPSR cells, cAMP TR-FRET, antagonist mode; Potency, µM (titrated, usually from 38.3 µM), actives largely listed as inhibitors; 220,000 tested, 1% active; also: nearly all actives have a fitted effect of over 50% in size
Numbers stand for hits; . = inactive; ? = inconclusive; / = no result shown; [ ] = dose if it differs, or a comment. The sample as a whole holds a higher share of hits than the screen did. Unless noted, calls follow the shape of the dose curve; as a rule, active = well fitted curve in the direction sought with a large enough effect; inconclusive = small, poorly fitted or top-dose-only effect, or another doubt; inactive = no such curve, though single readings can be large; an effect the other way counts as inactive or inconclusive.

SMILES | GLP1R cytotox | TSHR antagonist | RXFP1 agonist | RXFP1 antag | PTHR1 agonist | NPSR antagonist
CCOC(=O)C(Sc1cc(-c2ccccc2)nc2ncnn12)C(C)=O (stereo not drawn) | 3.5µM | . | . | . | . | .
COc1cc2c(cc1OC)C(=NO)CCCC2 | . | / | / | . | . | /
Cc1cccc(NC(=O)C2CCN(S(=O)(=O)c3ccc4c(c3)NC(=O)CO4)CC2)c1 | . | -134.2 | . | . | . | /
COc1ccc(CNC(=O)Nc2ccc3c(c2)N(C)C(=O)c2ccccc2S3)cc1 | . | / | . | ? | . | /
CSc1nc(N)c2ncn([C@@H]3O[C@H](COP(=O)(O)OP(=O)(O)O)C(O)[C@H]3O)c2n1 (stereo partly drawn) | / | . | / | / | / | /
CCC(C)n1ncn(-c2ccc(N3CCN(c4ccc(OC[C@H]5CO[C@](Cn6cncn6)(c6ccc(Cl)cc6Cl)O5)cc4)CC3)cc2)c1=O (stereo partly drawn) | / | / | / | . | / | /
CCOC(=O)c1ccc(NC(=O)CCc2c(C)nc3c(c(C)nn3C)c2C)cc1 | . | / | . | / | . | /
CC(C)[C@@H]1CC[C@@H](C)CC1=O | / | / | / | . | / | /
NC(=S)NN=C1c2cc(OCCN3CCOCC3)ccc2-c2ccc(OCCN3CCOCC3)cc21 | 1.4µM | . | . | . | . | /
O=C(CCCn1c(=S)[nH]c2ccccc2c1=O)N1CCN(c2cccc(Cl)c2)CC1 | . | . | . | -89 | . | .
NC(=O)CCCn1c(C(=O)c2cc(Cl)c(N)c(Cl)c2)c2ccc([N+](=O)[O-])cc2[n+]1[O-] | . | . | . | / | . | /
COc1ccccc1Oc1ccc2c(c1)C(=O)N(c1cccc3ncccc13)C2=O | ? | . | . | -89 | . | .
CCCSS/C(CCO)=C(\C)N(C=O)Cc1cnc(C)nc1N | / | / | / | . | / | /
CCCCCC1CCC(c2n[nH]c(=S)n2C)CC1 (stereo not drawn) | 3.2µM | . | . | -64 | . | .
CC(=O)N[C@H]1[C@H]([C@H](O)[C@H](O)CO)OC(C(=O)O)=C[C@@H]1N=C(N)N | / | / | / | . | / | /
O=C(Nc1cc(F)ccc1F)N1CCC(CN2CCOCC2)CC1 | . | / | . | . | . | /
CCN(CC)CCNC(=O)c1c(C)n(-c2ccccc2)c2cc(Br)c(OC)cc12 | ? | . | . | -78 | . | .
CCOC(=O)CSc1nc(=O)n2ccc(C)cc2n1 | . | . | . | -72 | . | .
CCC(=O)OC1=C(C(C)=O)N(Cc2ccccc2)S(=O)(=O)c2ccccc21 | . | / | . | . | . | /
Cc1cc2ccc3ccccc3c2cc1CN(C)C | . | . | . | -107 | . | .
Cc1ccc(C)c(NC(=O)c2cnn(-c3ccc(F)cc3F)c2C2CCNCC2)c1 | . | / | . | . | . | /
O=C(CSc1n[nH]c(-c2cccnc2)n1)Nc1cccc(Cl)c1 | . | . | . | . | . | /
CCOC(=O)Cn1cccc1-c1nc(-c2ccc(OC)cc2)c(-c2ccc(OC)cc2)s1 | / | / | / | . | / | /
O=C(Nc1ccc(N2CCCCC2)cc1)c1cncc(Br)c1 | . | . | . | . | . | .
CC1Cc2ccccc2N1C(=O)CSc1nnc(NC(=O)Cc2cccs2)s1 (stereo not drawn) | . | . | . | . | . | 12.6µM
SMILES | GLP1R cytotox | TSHR antagonist | RXFP1 agonist | RXFP1 antag | PTHR1 agonist | NPSR antagonist
CCOc1cc(CNc2ccc(N(C)C)cc2)cc(Br)c1OCC(=O)NC(C)(C)C | ? | -76.3 | . | -109.5 | . | 10µM
CN1CCCN(C(=O)c2cc(-c3cccc4ccccc34)nc3ccccc23)CC1 | . | -77 | . | . | . | .
CCCCCCn1c(O)c(/C=C2\C=NN=C2c2ccccc2)sc1=S | 11µM | . | . | . | . | ?
Cc1cccc(C)c1NC(=O)CN(C)C(=O)CCc1nc2sc3c(c2c(=O)[nH]1)CCCC3 | . | . | . | . | . | /
Cc1ccc(-c2ccccc2C#N)cc1 | / | / | / | . | / | /
Cc1cccc(C(c2sc3nc(-c4ccco4)nn3c2O)N2CCN(c3ccccc3F)CC2)c1 (stereo not drawn) | . | / | . | . | . | /
Cc1ccc(NC(=O)C2CCN(S(=O)(=O)c3c(C)noc3/C=C/N(C)C)CC2)cc1 | . | . | . | -112 | . | /
S=c1[nH]nc(-c2ccncc2)n1/N=C/c1cn(-c2ccccc2)nc1-c1ccccc1 | . | . | . | . | . | .
Cc1cccc(N=Cc2cc(Br)cc(Cl)c2O)c1 | .[7.66 µM] | . | . | -64 | . | .
COc1cccc(NC(=O)C2CCN(S(=O)(=O)c3ccc4c(c3)NC(=O)CO4)CC2)c1 | . | . | . | . | . | /
COc1ccc(Cn2c(-c3ccc(OC)c(O)c3)nc3ccccc32)cc1O | . | . | . | -72 | . | .
CC1(c2ccc3c(c2)OCCCO3)NC(=O)N(CC(=O)Nc2cccc(C#N)c2)C1=O (stereo not drawn) | . | . | . | . | . | /
CC(=O)c1cccc(N(C(=O)c2csnn2)C(C(=O)NC2CCCC2)c2ccccc2)c1 (stereo not drawn) | . | . | . | -80 | . | /
COc1ccc(N2CCN(C(=O)CCCn3c(=S)[nH]c4cc5c(cc4c3=O)OCO5)CC2)cc1 | . | . | . | -69 | . | .
CN1CCN(S(=O)(=O)c2ccc3c(c2)C(C)(C)C(=O)N3C)CC1 | . | . | . | . | . | /
Cc1cccc2cc(C#N)c(SCC(=O)NCc3cccs3)nc12 | . | . | 13µM | . | . | 7.9µM
CCOC(=O)c1c(C)sc(-c2c(-c3ccccc3)[nH]c3[nH]c(=O)[nH]c(=O)c23)c1O | . | / | . | / | . | /
CN(C(=O)COC(=O)/C=C/c1cccs1)C1CCCCC1 | . | . | / | -88.2 | . | /
S=C(Nc1ccccc1)c1ccccn1 | . | . | . | . | . | 4µM
COc1ccc(C2=NOC(Cn3nc(C(=O)NCc4ccccc4OC)cc3-c3ccccc3)C2)cc1 (stereo not drawn) | . | . | . | / | . | /
COc1ccc(-c2c3c([nH]c(=S)c2C#N)CCC3)cc1 | . | . | 31.6µM | . | . | 1µM
COc1cc(/C=C2\SC(c3ccc(C)cc3)=NC2=O)cc(OC)c1O | . | . | . | . | . | 2µM
O=C(Nc1ccc(Cc2ccncc2)cc1)c1ccc(S(=O)(=O)N2CCCC2)cc1 | . | . | . | -61 | . | .
COc1ccc(C(=NNc2ccccc2C(=O)O)c2ccc(OC)cc2)cc1 | . | . | . | . | . | 7.9µM
CC1=CC(C)(C)N2C(=O)C3(C(C#N)=C(N)Oc4cc(O)ccc43)c3c(C)c(C)cc1c32 (stereo not drawn) | . | . | . | -73 | . | ?
CCOc1cc(CNc2ccc(N3CCCCC3)cc2)cc(Br)c1OCC(=O)NC(C)(C)C | . | . | . | . | . | .
Cc1ccc(-c2nn(-c3ccccc3)cc2/C=N/n2c(-c3cccs3)n[nH]c2=S)cc1 | . | . | . | -95.7 | . | ?
CN=c1scc(-c2cccs2)n1/N=C/c1ccc(O)c(O)c1O | ? | . | . | -63 | . | .
COc1ccc(-c2nc3ccc(C4=NNC(=O)CC4C)cc3[nH]2)cc1 (stereo not drawn) | / | / | / | . | / | /
O=C(c1ccc2c(=O)n(C3CCCC3)c(=S)[nH]c2c1)N1CCCCCC1 | . | . | . | -62.6 | . | .

Screening results deposited in PubChem BioAssay by National Center for Advancing Translational Sciences (NCATS).
